Assay results reported in PubChem BioAssay (NCATS).
Several values for one entry are separate records, joined by “and”; a condition that tells them apart may be missing. Equal values may be shown once. Records with an inconclusive call do not appear. Activity calls are given as the source filed them. Unless noted, the call rests on the fitted dose curve; in most records, active means well fitted curve in the direction sought with a large enough effect; inconclusive means small, poorly fitted or top-dose-only effect, or another doubt; inactive means no such curve, though single readings can be large; an effect the other way counts as inactive or inconclusive. Positions of bridges follow the written chain, without caps; N, C: chain ends. Non-standard residues stand in square brackets, D forms with d. Residues, ends and D or L forms follow the SMILES beside them. *: point of attachment. X1 = CCC(C)C(N)C1=NC(C(=O)*)CS1; dOrn = NCCC[C@@H](N)C(=O)O

Key:
[1] = target: Cellular tumor antigen p53 (Homo sapiens) (UniProt P04637); test: Primary qHTS for small molecule compounds that upregulate eGFP-tagged delta133p53alpha (in N-terminal) cells. (AID 2060322); conditions: NCI-H358 eGFP-delta133p53alpha fluorescence, 24 h; activation: active compounds read high;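 further: series mostly up to about 56 µM; 0% = DMSO vehicle and 100% = reference activator; nearly all actives have a fitted effect of over 75% in size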
Procedure, shortened: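 NCI-H358 cells pre-induced 24 h with 10 ng/ml doxycycline to express N-terminal eGFP-delta133p53alpha, then dosed 24 h at 37C without doxycycline; fixed, Hoechst-stained, GFP intensity by laser scanning cytometry, normalized to DMSO (0%) and 57.5 uM 5-azacytidine (100%).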

[2] = target: Aldehyde dehydrogenase, mitochondrial (Homo sapiens) (UniProt P05091); test: qHTS for Inhibitors of the Aldehyde Dehydrogenase Family (ALDH2) Confirmatory screens (AID 2061303; active means well fitted inhibition curve with a large enough effect; title and protocol of this record describe different tests; further: nearly all actives have a fitted effect of over 45% in size; further: potency means the concentration at half of the fitted maximal effect)
[3] = qHTS for Inhibitors of the Aldehyde Dehydrogenase Family (ALDH1A2, ALDH1A3, ALDH2, ALDH3A1) (AID 2061307); further: on the % scale 0 is the no-effect control and ±100 the full control effect; nearly all actives have a fitted effect of over 50% in size
[4] = target: Retinaldehyde dehydrogenase 3 (Homo sapiens) (UniProt P47895); test: qHTS for Inhibitors of the Aldehyde Dehydrogenase Family (ALDH1A3) Confirmatory screens (AID 2061311); further: nearly all actives have a fitted effect of over 60% in size; further: potency means the concentration at half of the fitted maximal effect
[5] = target: Retinal dehydrogenase 2 (Homo sapiens) (UniProt O94788); test: qHTS for Inhibitors of the Aldehyde Dehydrogenase Family (ALDH1A2) Confirmation screens (AID 2061314); further: nearly all actives have a fitted effect of over 65% in size; further: potency means the concentration at half of the fitted maximal effect
[6] = target: Aldehyde dehydrogenase 1A1 (Homo sapiens) (UniProt P00352); test: qHTS for Inhibitors of the Aldehyde Dehydrogenase Family (ALDH1A1) Confirmatory screens (AID 2061316); further: nearly all actives have a fitted effect of over 65% in size; further: potency means the concentration at half of the fitted maximal effect
[7] = target: Aldehyde dehydrogenase, mitochondrial (Homo sapiens) (UniProt P05091); test: qHTS for Inhibitors of the Aldehyde Dehydrogenase Family (ALDH2) Primary screen (AID 2061308);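 further: plate controls were vehicle for no effect and reference inhibitor for full effect; nearly all actives have a fitted effect of over 55% in size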
[8] = target: Retinaldehyde dehydrogenase 3 (Homo sapiens) (UniProt P47895); test: qHTS for Inhibitors of the Aldehyde Dehydrogenase Family (ALDH1A3) Validation screen (AID 2061312); further: nearly all actives have a fitted effect of over 45% in size; further: potency means the concentration at half of the fitted maximal effect
[9] = target: Retinaldehyde dehydrogenase 3 (Homo sapiens) (UniProt P47895); test: qHTS for Inhibitors of the Aldehyde Dehydrogenase Family (ALDH1A3) Primary screen (AID 2061315);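 further: plate controls were DMSO vehicle for no effect and reference inhibitor for full effect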
[10] = BET inhibitor-based combinations targeting novel dependencies in MECOM-rearranged (r) AML: OCI-AML3 cell line (AID 2202232); conditions: Potency: OCI-AML3 viability; further: nearly all actives have a fitted effect of over 35% in size; further: potency means the concentration at half of the fitted maximal effect
Procedure, shortened: (§1)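 Here, 11-point titrations of each agent were applied to 500 seeded cells and incubated 48 hr; CellTiter-Glo signal, scaled against DMSO and empty wells, was integrated as AUC, then Z-scored within the individual line.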

[11] = BET inhibitor-based combinations targeting novel dependencies in MECOM-rearranged (r) AML: MV-4-11 cell line (AID 2202233); further: nearly all actives have a fitted effect of over 45% in size; further: potency means the concentration at half of the fitted maximal effect
Procedure, shortened: (§2)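 Normalized to DMSO and empty-well controls, the luminescence data from CellTiter-Glo after 48 hr drug exposure were fitted across 11 concentrations. Reported metrics are area under the dose-response curve and its Z-transformed form.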

[12] = BET inhibitor-based combinations targeting novel dependencies in MECOM-rearranged (r) AML: SET-2 cell line (AID 2202231); conditions: SET-2 AML cells viability, CellTiter-Glo luminescence, 48 h; viability: active compounds read low, concentration not given here; further: nearly all actives have a fitted effect of over 35% in size; further: potency means the concentration at half of the fitted maximal effect;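 on viability: plate controls were DMSO treated cells for no effect and wells without cells for full effect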
Procedure, shortened: as §1

[13] = BET inhibitor-based combinations targeting novel dependencies in MECOM-rearranged (r) AML: UCSD-AML1 cell line (AID 2202235); further: nearly all actives have a fitted effect of over 40% in size; further: potency means the concentration at half of the fitted maximal effect
Procedure, shortened: as §2

[14] = BET inhibitor-based combinations targeting novel dependencies in MECOM-rearranged (r) AML: AML-194 cell line (AID 2202237; further: nearly all actives have a fitted effect of over 40% in size; further: potency means the concentration at half of the fitted maximal effect)
Procedure, shortened: as §1

[15] = BET inhibitor-based combinations targeting novel dependencies in MECOM-rearranged (r) AML: AML-191 cell line (AID 2202236; further: nearly all actives have a fitted effect of over 35% in size; further: potency means the concentration at half of the fitted maximal effect)
Procedure, shortened: as §1

[16] = BET inhibitor-based combinations targeting novel dependencies in MECOM-rearranged (r) AML: HNT-34 cell line (AID 2202234);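 further: plate controls were vehicle wells for no effect and cell-free wells for full effect; nearly all actives have a fitted effect of over 35% in size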
Procedure, shortened: as §2

Chain of Cellular tumor antigen p53 (Homo sapiens) (P04637 whole entry, looked up): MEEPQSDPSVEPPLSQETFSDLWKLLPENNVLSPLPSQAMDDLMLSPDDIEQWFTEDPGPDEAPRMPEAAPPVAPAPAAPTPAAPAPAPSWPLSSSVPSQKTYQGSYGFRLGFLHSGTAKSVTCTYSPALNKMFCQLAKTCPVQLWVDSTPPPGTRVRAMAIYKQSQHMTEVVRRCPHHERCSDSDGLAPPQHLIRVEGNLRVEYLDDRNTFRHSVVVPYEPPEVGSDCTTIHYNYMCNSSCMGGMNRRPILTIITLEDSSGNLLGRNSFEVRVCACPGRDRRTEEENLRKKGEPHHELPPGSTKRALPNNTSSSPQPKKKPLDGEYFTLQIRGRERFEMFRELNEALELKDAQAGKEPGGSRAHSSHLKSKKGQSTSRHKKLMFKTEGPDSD

CCCN(CCN1CCN(c2ccccc2OC)CC1)C1CCc2ncsc2C1 (stereo not drawn)
inactive: activation [1] -3.57% | Potency [2] | Potency [3] | Potency [4] | Potency [5] | Potency [6]

COc1ccc(NC(=O)c2ccc(-c3ccc(C(N)=O)cc3C)cc2)cc1N1CCN(C)CC1
inactive: activation [1] 1.43% | Potency [2] | Potency [7] | Potency [4] | Potency [8] | Potency [9] | Potency [6]

C=C1C(=O)OC2CC(C)=C(C(C)CCCO)C(O)C12 (stereo not drawn)
inactive: activation [1] 7.14% | Potency [2] | Potency [7] | Potency [5] | Potency [9]

O=C(CCCCCCC(=O)Nc1ccccc1)NO
active: Potency [8] 22.4 µM | Potency [10] 1.86 µM | Potency [11] 0.742 µM
inactive: activation [1] 17.7% and 26.7% | Potency [2] | Potency [7] | Potency [4] | Potency [5] | Potency [6]

COc1ccc(-c2ccn(CC[C@](C)(C(=O)NO)S(C)(=O)=O)c(=O)c2)c(F)c1
inactive: activation [1] -16.3% | Potency [7]
active: Potency [2] 7.94 µM | Potency [4] 7.98 µM | Potency [5] 5.65 µM | Potency [6] 2.52 µM

Nc1ccccc1NC(=O)c1ccc(CNC(=O)OCc2cccnc2)cc1
active: Potency [12] 2.09 µM | Potency [10] 2.35 µM | Potency [11] 1.48 µM | Potency [13] 1.66 µM | Potency [14] 4.68 µM
inactive: activation [1] 3.28% | Potency [2] | Potency [7] | Potency [4] | Potency [8] | Potency [5] | Potency [9] | Potency [6]

C=CC(=O)N1CCN(C(=O)CNc2cc(-c3ccccc3Cl)c(Cl)cc2OC)CC1
inactive: activation [1] 8.59% | Potency [2] | Potency [7] | Potency [4] | Potency [8] | Potency [9] | Potency [6]

Cn1cc(-c2ccc3ncc(Cc4ccc5ncccc5c4)n3n2)cn1
inactive: activation [1] 15.2% and 9.55% | Potency [2] | Potency [7] | Potency [9] | Potency [6] | viability [12] 105% | Potency [13]
active: Potency [11] 18.6 µM | Potency [15] 13.2 µM

CC1=CC(=O)C(=C(C)C)CC2C(C)(O)CCC12O (stereo not drawn)
inactive: activation [1] -8.93% | Potency [2] | Potency [7] | Potency [5] | Potency [9] | Potency [6]

Cc1ccc(CN2CCNCC2)cc1NC(=O)CNc1ccc(F)c(F)c1
inactive: activation [1] -12.8% and -5.25% | Potency [2] | Potency [7] | Potency [4] | Potency [9] | viability [12] 115% | Potency [10] | Potency [11] | Potency [16] | Potency [13] | Potency [15] | Potency [14]
active: Potency [6] 12.7 µM

CC1(C)O[C@@]2(C)CC[C@@H]1C[C@@H]2OC1OC(CO)C(O)C(O)C1O (stereo partly drawn)
inactive: activation [1] -6.11% | Potency [2] | Potency [7] | Potency [5] | Potency [9] | Potency [6]

Clc1ncoc1-c1c[nH]c2ccccc12
inactive: activation [1] 11.5% | Potency [2] | Potency [7] | Potency [4] | Potency [5] | Potency [9]

Oc1ccc(Nc2nc(-c3ccc(Cl)cc3)cs2)cc1
inactive: activation [1] 24.1% | Potency [2] | Potency [7] | Potency [4] | Potency [5] | Potency [9] | Potency [14]
active: Potency [12] 9.34 µM | Potency [11] 14.8 µM | Potency [13] 6.61 µM

CCC(C)C(N)C1=NC(C(=O)N[C@@H](CC(C)C)C(=O)N[C@H](CCC(=O)O)C(=O)N[C@H](C(=O)N[C@H]2CCCCNC(=O)[C@H](CC(N)=O)NC(=O)[C@@H](CC(=O)O)NC(=O)[C@H](Cc3cnc[nH]3)NC(=O)[C@@H](Cc3ccccc3)NC(=O)[C@H]([C@@H](C)CC)NC(=O)[C@@H](CCCN)NC2=O)[C@@H](C)CC)CS1 (stereo partly drawn) (X1-L[dE]IK[dOrn]I[dF]H[dD]N; lactam 4-C)
active: Potency [2] 12.7 µM | Potency [5] 11.3 µM | Potency [6] 4 µM
inactive: activation [1] -3.34% and -0.955% | Potency [7] | Potency [4] | Potency [8] | Potency [9] | viability [12] 117% | Potency [10] | Potency [11] | Potency [16] | Potency [13] | Potency [15] | Potency [14]

OCC(O)C(c1c[nH]c2ccccc12)c1c[nH]c2ccccc12 (stereo not drawn)
inactive: activation [1] -8.93% | Potency [2] | Potency [7] | Potency [9]

Cc1ccccc1C#Cc1ccc(CCC(=O)O)cc1
inactive: activation [1] 4.3% | Potency [2] | Potency [7] | Potency [8] | Potency [5] | Potency [6]
active: Potency [4] 10.1 µM

CC1(C)CCC2(C(=O)OC3OC(CO)C(O)C(O)C3O)CCC3(C)C(=CCC4C5(C)CCC(O)C(C)(C(=O)O)C5CCC43C)C2C1O (stereo not drawn)
inactive: activation [1] 3.57% | Potency [2] | Potency [7] | Potency [4] | Potency [5] | Potency [9] | Potency [6]

COC(=O)N1CCN(Cc2cccc(NC(=O)Nc3ccc(C)nc3)c2F)CC1
inactive: activation [1] 4.35% and -6.68% | Potency [2] | Potency [7] | Potency [4] | Potency [8] | Potency [5] | Potency [9] | Potency [6] | viability [12] 104% | Potency [10] | Potency [15] | Potency [14]
